Rows were chosen to be rich in hits. Some 4.5% of all compounds tested hit in one or more screens of this group.
NALP3 yeast inh = inhibitors of NALP3 inflammasome in yeast; hit rate 0.39% among 330,000; Yeast reconstituted NLRP3/ASC/caspase-1, beta-gal luminescence, 24 h; inhibition, % at 10 µM;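 active means inhibition of 50% or more; inactive means inhibition below 50%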;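 further: plate controls were induced DMSO wells for no effect and uninduced yeast grown without galactose for full effect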
SKKanGAS inh = blocks kanamycin growth of S. pyogenes SKKanGAS strain; BacTiter-Glo, 6 h; inhibition, % at 7.5 µM; hit rate 1.3% among 300,000; AID 1662;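 active means mean replicate score, as percent of positive control median, at least 50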;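 further: strain carries kanamycin resistance gene driven by streptokinase promoter and grows in 40 µg/ml kanamycin; loss of luminescence reflects streptokinase promoter inhibition or plain growth inhibition; 0% = median of DMSO wells and 100% = positive control at its reference dose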
PfHsp90 set2 = growth inhibition of yeast expressing Plasmodium Hsp90 | S. cerevisiae expressing PfHsp90, BacTiter-Glo ATP, 48 h; yeast lacking PDR1 and PDR3 efflux regulators | inhibition, % at 9.4 µM | hit rate 0.32% among 310,000;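 active means every replicate shows inhibition above about 80%, whatever the replicate mean, limit read from the data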;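 further: 0% = DMSO neutral controls and 100% = 20 µM radicicol positive controls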
tim23-1 inh = tim23-1 yeast growth inhibition | hit rate 1.3% among 330,000 | S. cerevisiae tim23-1 growth, BacTiter-Glo luminescence, 24 h | inhibition, % at 20 µM;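 active means growth inhibition of the mutant yeast at or above 50%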;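 further: temperature-sensitive mutant grown at 25 °C; plate controls were DMSO-treated mutant yeast for no effect and medium wells lacking yeast for full effect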
TIM10 inh = growth inhibitors of TIM10 yeast strain. S. cerevisiae TIM10 strain growth, BacTiter-Glo luminescence, 24 h. inhibition, % at 10 µM. hit rate 1.4% among 330,000;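 active means inhibition of 40% or more at the single tested concentration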;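 further: wild-type TIM10 isogenic control strain grown at permissive 25 °C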
tim10-1 inh = inhibits growth of tim10-1 mutant yeast | S. cerevisiae tim10-1 ts strain growth, BacTiter-Glo, 24 h | inhibition, % at 20 µM | hit rate 2.2% among 330,000;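 active means inhibition of at least 40%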;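 further: mutant grown at 25 °C; 0% = DMSO wells with yeast and 100% = wells holding no yeast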
* hit, by the source's call; · = not tested or not shown.

SMILES	NALP3 yeast inh	SKKanGAS inh	PfHsp90 set2	tim23-1 inh	TIM10 inh	tim10-1 inh
Cc1ccc(-c2nn(-c3ccccc3)cc2/C=N/NC(=O)CSc2nnc(C)n2-c2ccccc2)cc1	0.0	54.1*	-10.6	17.1	11.4	11.2
Cc1cccc(/C=N/NC(=O)Cc2ccc(Cl)cc2)c1O	13.7	107.4*	26.3	34.8	8.9	-11.2
CCC(=O)c1ccc(N2CCCC2)c(F)c1	30.8	-5.4	23.3	7.7	8.3	6.1
CCOc1ccc(C(=O)NC(=S)Nc2ccc(NC(=O)CC)cc2)cc1[N+](=O)[O-]	12.5	52.7*	-2.1	17.3	-12.0	21.2
Cc1ccc(C)c(C(=O)COC(=O)c2cc(Cl)nc3ccccc23)c1	14.2	53.6*	-31.7	16.2	2.9	34.3
Cc1ccc(-c2nn(-c3ccccc3)cc2/C=N/n2c(-c3cccs3)n[nH]c2=S)cc1	20.3	55.0*	·	24.2	20.1	15.1
COc1cc2oc3ccc(C#Cc4ccc(N)cc4)cc3c(=O)c2cc1OC	·	77.5*	-30.6	·	·	·
O=C(CSc1nc2ccccc2s1)N/N=C/c1cc([N+](=O)[O-])ccc1O	-7.5	90.6*	-31.8	19.0	-0.1	2.0
O=C(/C=C\c1ccco1)Nc1nc(-c2ccc3ccccc3c2)cs1	23.8	62.8*	-9.2	13.8	8.1	-10.4
CC(C)[C@H](NC(=O)c1ccccc1Cl)C(=O)Nc1nc(-c2ccccn2)cs1	-11.3	79.0*	-3.0	34.7	16.8	18.8
Clc1ccccc1CN(Cc1ccco1)Cc1nnnn1C1CCCC1	11.2	17.1	84.6*	7.4	-15.6	11.3
CC(C)Sc1nsc2nc(=O)c(/C=C3\C=Nc4ccccc43)c(N)n12	19.6	73.9*	-66.0	20.9	0.1	-21.5
CCOC(=O)c1nn(-c2ccccc2Cl)c(=O)cc1OCC(=O)Nc1cccc(OC)c1	12.9	52.6*	-1.2	14.9	-3.6	7.3
Cn1cnc([N+](=O)[O-])c1S(=O)(=O)c1ccc(Cl)cc1	·	7.1	-28.2	·	·	·
C=CCn1c(N2C(=O)CC(Cc3ccccc3)C2=O)nc2ccccc21 (stereo not given)	3.8	63.7*	-12.5	11.3	3.8	24.1
CCc1cc(=O)oc2c3c(cc(OCC(=O)N[C@H](C(=O)O)[C@H](C)CC)c12)OC(C)(C)CC3	1.9	14.3	1.1	19.2	-7.8	12.1
COc1cccc(-c2cc(C(F)(F)F)nc(N3CCOCC3)n2)c1	0.9	4.1	1.6	17.0	5.3	11.3
CCc1cc(-c2nc(N)ncc2-c2ccc(Br)cc2)c(O)cc1OC	-2.9	63.5*	-3.7	2.3	3.9	-30.8
CCOc1ccccc1N(CC(=O)NC1CCCCC1)C(=O)CCC(=O)Nc1nccs1	19.0	-12.1	-29.5	11.7	7.2	-8.4
Cn1nc(C(=O)NNC(=O)c2cccc(Cl)c2)c2ccccc2c1=O	15.3	·	8.0	7.7	-3.7	-8.3
COc1cc(NC(=O)CSc2ncnc3sc4c(c23)CCCC4)c(C(=O)O)cc1OC	-21.9	54.9*	15.0	8.4	13.2	1.3
O=S(=O)(NC1CC2CCC1C2)c1ccc(Br)cc1 (stereo not given)	43.2	4.5	107.9*	22.9	-125.2	9.7
COc1cc(O)c(CC=C(C)C)c(O)c1C(=O)CCc1ccc(O)cc1	14.3	97.7*	67.5	35.0	26.3	37.9
Oc1ccc(-c2nnc(-c3ccc(O)cc3)nn2)cc1	12.6	13.0	·	-2.2	2.4	17.5
CCCCn1c(NS(=O)(=O)c2ccccc2)c(S(=O)(=O)c2ccc(C)cc2)c2nc3ccccc3nc21	·	73.0*	0.2	·	·	·
SMILES	NALP3 yeast inh	SKKanGAS inh	PfHsp90 set2	tim23-1 inh	TIM10 inh	tim10-1 inh
CCCn1c(NC(=O)C2CCN(S(=O)(=O)c3cccs3)CC2)nc2ccccc21	13.8	51.1*	-0.1	7.0	24.0	34.0
Cc1cccc(N=c2c([N+](=O)[O-])nn(-c3ccc(Cl)cc3)n2O)c1	16.2	29.5	-4.1	29.4	-139.2	-18.3
O=C1NCCN1Cc1ccccc1	2.2	3.8	·	1.4	-4.3	1.3
COc1ccc(C=CC(O)CCN2CCC3CCC(C3)C2)cc1 (stereo not given)	·	·	-4.4	·	·	·
CCOC(=O)c1nn(-c2cccc(Cl)c2)c2nc(Nc3ccccc3)cc(=O)n12	4.0	27.5	-54.1	17.7	20.1	11.4
O=C1C=C(O)c2cccc(O)c2C1=O	9.7	·	-5.2	4.1	6.3	14.7
CS(=O)(=O)c1ccc(S(=O)CC(=O)OCc2ccccc2)c([N+](=O)[O-])c1 (stereo not given)	·	-3.9	-18.2	·	·	·
O=C1CC(N(CCc2ccccc2)C(=S)Nc2ccccc2)C(=O)N1c1ccc(Br)cc1 (stereo not given)	13.3	68.8*	-10.5	41.5	34.5	21.8
Fc1ccc(-c2cc(C(F)(F)F)nc(N3CCCCC3)n2)cc1	8.0	65.5*	·	-17.3	-10.6	7.4
C/C(=N\O)c1ncc(C(F)(F)F)cc1Cl	-0.2	-3.2	13.7	6.0	0.2	7.2
COc1ccc2cc1Oc1ccc(cc1)CC1c3c(cc(OC)c4c3Oc3cc5c(cc3O4)CCNC5C2)CCN1C (stereo not given)	34.0	17.2	·	-22.9	-14.0	-18.0
Cc1ccc(S(=O)(=O)N2CCN(CC(O)COc3ccccc3)CC2)cc1 (stereo not given)	22.0	8.1	-28.5	21.5	5.7	10.0
CN(C)CCCNC(=O)C(=O)NCC1OCCN1S(=O)(=O)c1cc(F)ccc1F (stereo not given)	3.0	2.6	19.1	-0.1	2.7	-12.5
COc1ccc(S(=O)(=O)N(C)CC(=O)NCc2ccccn2)cc1	5.7	-1.3	-45.7	-5.9	-24.0	-13.2
COc1ccc(NC(=O)Nc2c(O)ccc3ccccc23)cc1	18.2	7.4	-13.6	-10.6	-36.1	-66.3
O=C(CSc1nc2ccccc2[nH]1)N=Nc1c(O)[nH]c2ccccc12	-5.6	0.5	-4.3	5.1	7.8	3.1
O=C(CN(c1cccc(Br)c1)S(=O)(=O)c1ccccc1)N/N=C/c1cc([N+](=O)[O-])ccc1O	13.3	118.9*	1.9	25.3	-29.8	31.4
CCCn1c(=O)c(C(=O)NNC(=O)c2ccc(Cl)cc2Cl)c(O)c2ccccc21	44.2	69.6*	25.6	15.4	-19.2	30.1
CCCCn1c(N)c(N(CCOC)C(=O)c2ccc3c(c2)C(=O)N(c2cc(C)ccc2C)C3=O)c(=O)[nH]c1=O	2.5	3.9	2.0	-5.8	11.0	-18.8
COCCn1c(-c2cc(OC)c(OC)c(OC)c2)nc2oc3cc(OC)ccc3c(=O)c2c1=O	-5.1	54.6*	·	-2.7	5.1	0.0
CCN1CCN(c2ccccc2NC(=O)C(C)Oc2ccc(C(C)=O)cc2)CC1 (stereo not given)	5.0	·	10.3	-0.2	0.2	-0.9
Cc1cc(NC(c2ccc(Cl)cc2)c2ccc3cccnc3c2O)no1 (stereo not given)	10.2	100.8*	100.9*	43.7	17.0	17.5

Screening data: PubChem, several laboratories
